Assay outcomes from PubChem BioAssay.
VLA-4 inh: inhibition in a human VLA-4 binding assay; hit rate 0.2% among 330,000; inhibition, % (about 7 µM as worked out from the volumes in the protocol); AID 2557; P13612; VLA-4 expressing cells, ligand binding flow cytometry; in the data active = inhibition above about 50%
Target sequence (P13612 whole entry, looked up): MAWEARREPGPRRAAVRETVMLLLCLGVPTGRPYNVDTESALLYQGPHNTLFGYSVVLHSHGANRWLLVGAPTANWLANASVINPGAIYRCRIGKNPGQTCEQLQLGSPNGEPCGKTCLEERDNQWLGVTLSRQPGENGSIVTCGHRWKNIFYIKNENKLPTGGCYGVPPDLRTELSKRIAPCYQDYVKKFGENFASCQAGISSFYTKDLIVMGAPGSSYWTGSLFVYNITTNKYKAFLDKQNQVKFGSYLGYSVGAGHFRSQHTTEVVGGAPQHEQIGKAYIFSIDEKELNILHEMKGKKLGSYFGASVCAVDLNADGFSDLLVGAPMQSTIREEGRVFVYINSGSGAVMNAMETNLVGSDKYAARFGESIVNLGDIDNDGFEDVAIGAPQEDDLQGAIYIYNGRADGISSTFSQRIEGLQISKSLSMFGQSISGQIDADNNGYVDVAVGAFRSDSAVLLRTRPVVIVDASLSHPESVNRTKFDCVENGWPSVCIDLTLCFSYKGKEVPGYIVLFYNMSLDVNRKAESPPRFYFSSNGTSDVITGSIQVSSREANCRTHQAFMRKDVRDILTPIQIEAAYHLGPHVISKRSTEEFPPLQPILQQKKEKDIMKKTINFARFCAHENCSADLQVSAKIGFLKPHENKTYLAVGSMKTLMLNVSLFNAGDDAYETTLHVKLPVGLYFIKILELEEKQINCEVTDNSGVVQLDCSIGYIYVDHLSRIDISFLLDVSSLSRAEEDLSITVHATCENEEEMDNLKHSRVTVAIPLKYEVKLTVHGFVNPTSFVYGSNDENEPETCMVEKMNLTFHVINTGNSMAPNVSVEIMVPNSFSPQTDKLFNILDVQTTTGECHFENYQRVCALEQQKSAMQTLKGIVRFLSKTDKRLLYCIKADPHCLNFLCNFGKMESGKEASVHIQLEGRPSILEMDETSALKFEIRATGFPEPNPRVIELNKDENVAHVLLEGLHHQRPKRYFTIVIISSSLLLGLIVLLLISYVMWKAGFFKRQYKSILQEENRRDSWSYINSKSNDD
GPR7 antagonist: antagonists of human GPR7 (neuropeptides B/W receptor 1). P48145. GPR7-expressing cells, fluorescence antagonist assay. inhibition, % at 4.4 µM. hit rate 1.1% among 290,000. AID 1861; in the data active = inhibition above about 16%, passing the limit was not always enough;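 also: cells stimulated with the agonist NPW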
p-CIP stab down: p/CIP protein destabilization | Q05BA5 | F442A p/CIP-EGFP cells, EGFP fluorescence, 16 h | decrease of EGFP signal, % at 10 µM | hit rate 0.01% among 290,000 | AID 1984;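 active = EGFP signal decrease of at least 30% at 10 µM or well 3 SD below plate mean, unless failing retest; inactive = the rest, including hits failing retest or dose response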
JMJD2C inh: blocks human GASC-1 demethylase activity; Q9H3R0; GST-JMJD2C(1-420) H3K9me3 demethylation, DELFIA europium; inhibition, % at 2.35 µM; hit rate 0.069% among 330,000; AID 2099;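 active = more than half of a compound's replicate wells show inhibition beyond 50%, single wells judged on their own value; inconclusive = some, but no more than half, of replicates pass 50% inhibition; inactive = no replicate passes 50% inhibition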;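 also: signal counts dimethyl H3K9 product captured on neutravidin plate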
VLA-4 mod pick: confirmation of allosteric modulators of human VLA-4 integrin | shares compounds with VLA-4 inh | U937 cells, HUTS-21 LIBS mAb binding, flow cytometry; LDV ligand present at threefold Kd | AID 2813 | hit rate 2% among 1,300 | inhibition, % at 6.7 µM; in the data active = inhibition above about 40%
Each line names hits and unclear results; the compound was inactive in the other large screens (follow-up assays come after a bar, where shown). The list is not random: actives were taken first. Their share in the collection is about 1.2%.

CC(C)(C)c1ccc(NC(=O)CCNC(=O)c2ccco2)cc1	VLA-4 inh 50 | VLA-4 mod pick inactive
Clc1ccc(NCc2ccsc2)cc1	none
COc1ccc(NS(=O)(=O)c2ccc(Cl)c(N)c2)cc1Br	none | VLA-4 mod pick inactive
Nc1cc(-c2ccc(Br)cc2)nn1S(=O)(=O)c1cccc2nsnc12	VLA-4 inh 50 | VLA-4 mod pick inactive
CCOC(=O)N1CCC2(CC1)CC(=O)c1cc(O)ccc1O2	VLA-4 inh 109, GPR7 antagonist 18 | VLA-4 mod pick inactive
O=C(NCCC1=CCCCC1)c1ccc(Cl)c(S(=O)(=O)N2CCOCC2)c1	none
CC(=O)Nc1ccccc1OCc1cnc(Cl)s1	none
CNc1ccc([N+](=O)[O-])cc1-c1nc2ccccc2[nH]c1=O	none
O=C(COC(=O)c1ccccc1Br)NCC1CCCCC1	none (no result: GPR7 antagonist, p-CIP stab down) | VLA-4 mod pick inactive
COc1ccc(C2CC3(CC(C)(C)NC(SC)=N3)Oc3cc(O)cc(C)c32)cc1 (stereo not drawn)	none | VLA-4 mod pick inactive
Cc1cc(OC2CCCCC2)nc(NCc2ccccc2)n1	none
CC(C)C(NC(=O)c1ccccc1)c1nnc(SCC(=O)Nc2nccs2)n1C (stereo not drawn)	VLA-4 inh 58 | VLA-4 mod pick inactive
CC(C)=CCN1CCN(Cc2cc(F)ccc2-n2nc(C)cc2C)CC1CCO (stereo not drawn)	none
COc1ccccc1N1CCN(C(=O)c2cc(-c3ccc(F)cc3)[nH]c2C)CC1	none
COC(=O)c1nn(-c2ccc(OC)cc2)ccc1=O	none
O=C1Nc2ccccc2O/C1=C\c1c(F)cccc1Cl	none | VLA-4 mod pick inactive
Cc1ccc(N(C(=O)CNC(=O)c2ccco2)C(C(=O)NC2CCCCC2)c2ccncc2)cc1F (stereo not drawn)	none
Cc1ccc([N+](=O)[O-])cc1N(CC(=O)N1CCCCC1)S(C)(=O)=O	VLA-4 inh 53 | VLA-4 mod pick inactive
O=C(NCc1ccccc1)C1CCCN(C(=O)Nc2ccccc2)C1 (stereo not drawn)	VLA-4 inh 75 | VLA-4 mod pick inactive
Cc1ccc(S(=O)(=O)N2CCN(C(=O)COC(=O)/C=C/c3ccccc3[N+](=O)[O-])CC2)c(C)c1	none (no result: GPR7 antagonist, p-CIP stab down)
CC(C)Cn1c(N)c(C(=O)CSc2nnc(-c3ccco3)n2C)c(=O)n(C)c1=O	VLA-4 inh 53 (no result: GPR7 antagonist, p-CIP stab down) | VLA-4 mod pick inactive
COc1cc(/C=N/Nc2ncc(C(F)(F)F)cc2Cl)cc(OC)c1OC	none | VLA-4 mod pick inactive
O=c1c2[nH]c3ccc(Br)cc3c2ncn1Cc1ccncc1	none | VLA-4 mod pick inactive
Cc1csc2c(N3CCN(C(=O)Nc4ccc(OC(F)(F)F)cc4)CC3)ncnc12	none
COCCNC(=O)/C(C#N)=C/c1ccc(SC)cc1	none
CC(OC(=O)/C=C/c1ccccc1)C(=O)Nc1cccc(C#N)c1 (stereo not drawn)	none (no result: GPR7 antagonist, p-CIP stab down)
CCOc1cc(CNCCCN2CCOCC2)cc(Br)c1OCc1ccccc1Cl	VLA-4 inh 56, GPR7 antagonist 39 | VLA-4 mod pick inactive
O=[N+]([O-])c1cc2c(cc1C=Nc1ccccc1)OCO2	VLA-4 inh 50 | VLA-4 mod pick inactive
COc1ccc(Br)cc1S(=O)(=O)NCCc1cccs1	none (no result: GPR7 antagonist, p-CIP stab down)
Cc1cc2c(cc1C)C(c1cccc(F)c1)CC(=O)N2 (stereo not drawn)	none | VLA-4 mod pick inactive
COC(=O)c1ccc(/C=C2\Oc3ccccc3NC2=O)cc1	none
COCCN1CC(=O)N2C(c3cccc(C)c3)c3[nH]c4ccccc4c3C[C@H]2C1=O (stereo partly drawn)	none | VLA-4 mod pick inactive
COc1ccc(C(=O)Nc2nncs2)cc1S(=O)(=O)N1CCOCC1	VLA-4 inh 59 | VLA-4 mod pick inactive
CC1(C)CC(N2CCCC2)=CC(=[N+]2CCCCC2)C1	VLA-4 inh 50 | VLA-4 mod pick inactive
CC1(c2ccccc2)NC(=O)N(CC(=O)Nc2ccc(N3CCOCC3)cc2)C1=O (stereo not drawn)	none (no result: GPR7 antagonist, p-CIP stab down)
CC(C)(C)CC(C)(C)c1ccc(O)c(CN2CCN(CCC#N)CC2)c1	none
Cc1cc(/C=C2/NC(=O)N(c3ccccc3)C2=O)c(C)n1-c1cccnc1	none | VLA-4 mod pick inactive
CCN(CC)c1nc(Nc2ccccc2)nc(Oc2ccc(=O)[nH]n2)n1	none
Cc1ccc(C2CC2c2n[nH]c(=S)n2-c2cccc(Cl)c2)cc1 (stereo not drawn)	none
Cc1c(Cl)ccc2c(C(=O)NCCN3CCCCC3)cc(-c3ccccn3)nc12	none
Cc1nn(-c2ccccc2)c(Cl)c1C(=O)NCC(=O)O	none
CC(=O)N(Cc1c(C)nn(-c2ccccc2)c1Cl)c1ccc(Cl)cc1	none
O=C(Nc1nnc(S(=O)(=O)N2CCN(c3ccc(F)cc3)CC2)s1)c1ccco1	none
Cc1ccccc1C(=O)c1cccn1CC(=O)NC(C)c1ccc2c(c1)OCCO2 (stereo not drawn)	none
COc1ccc(C=O)cc1CN1CCCN(Cc2ccccc2F)S1(=O)=O	none
CCOC(=O)Cn1nnnc1CN(Cc1ccccc1)Cc1cc2cc(CC)ccc2[nH]c1=O	VLA-4 inh 71 | VLA-4 mod pick inactive
CC1CCCCN1S(=O)(=O)c1ccc(N(C(=O)c2cnccn2)C(C(=O)NC2CCCC2)c2cccs2)cc1 (stereo not drawn)	none | VLA-4 mod pick inactive
COc1ccc(OC)c(C2CC(=O)Nc3c2c(=O)[nH]c2ncnn32)c1 (stereo not drawn)	none
COc1ccccc1-c1sc2cc3c(cc2c1-c1ccc(OCCN2CCCCC2)cc1)OCO3	none (no result: GPR7 antagonist, p-CIP stab down) | VLA-4 mod pick inactive
COc1cccc(-n2c(Cc3cc(=O)[nH]c(=O)[nH]3)nnc2SCC(=O)N2CCCCC2)c1	none | VLA-4 mod pick inactive
COc1ccc(C)cc1NC(=O)c1cc(S(=O)(=O)N2CCCCC2)ccc1N1CCOCC1	none (no result: GPR7 antagonist, p-CIP stab down) | VLA-4 mod pick inactive
Cc1ccc(N2CCN(C(=O)N3CCOCC3)CC2)c(C)c1	none (no result: JMJD2C inh)
COc1cc(/C=C(/C#N)C(=O)Nc2ccccc2)ccc1OCc1ccc(C(=O)O)cc1	none
CN(CC(=O)Nc1ccc(N2CCOCC2)cc1)C(=O)CCNC(=O)c1ccc(Br)cc1	VLA-4 inh 50 (no result: GPR7 antagonist, p-CIP stab down) | VLA-4 mod pick inactive
Cc1ccc(N2C(=O)CC(Nc3ccc(Cl)c(S(=O)(=O)N(C)C)c3)C2=O)c(C)c1 (stereo not drawn)	none
COc1cc(S(=O)(=O)n2cnc3ccccc32)ccc1Br	none
CC(=O)Nc1ccc(S(=O)(=O)Nc2nc3ccccc3nc2Cl)cc1	none | VLA-4 mod pick inactive
Cc1ccc2nc(-c3ccccc3)cc(C(=O)N3CCN(S(=O)(=O)c4c(C)noc4C)CC3)c2c1	none (no result: GPR7 antagonist, p-CIP stab down) | VLA-4 mod pick inactive
CCCc1cc(C(=O)N2CCCC(C(=O)c3ccc(Cl)cc3)C2)n(C)n1 (stereo not drawn)	none
CCC(=O)Nc1sc2c(c1C#N)CCC2	none
O=C(N/N=C/c1ccc(Cl)cc1)c1cc(-c2cccnc2)nc2ccccc12	VLA-4 inh 50 | VLA-4 mod pick inactive
COCCSc1ccccc1C(=O)N1CCc2ccccc2C1	VLA-4 inh 52 (no result: JMJD2C inh) | VLA-4 mod pick inactive
Cc1ccc(-c2c(C(=O)O)c(C(=O)O)c3n2CCC3)cc1	none
CC(C)(C)c1nnc(NC(=O)NS(=O)(=O)c2ccccc2)s1	VLA-4 inh 73 | VLA-4 mod pick inactive
COc1ccc(Cc2nc(-c3ccc(Cl)cc3)no2)cc1	none
CCCOc1ccc(N2C(=O)CC(N3CCC(C(=O)OCC)CC3)C2=O)cc1 (stereo not drawn)	none | VLA-4 mod pick inactive
